Whole data set: some 1,300 sequences, median “log fluorescence intensity” near 8.9, cut for the highest 2% near 13. The list comes from a sample in which the highest values are over-represented; it also holds similar and randomly drawn sequences.

For this assay, the target named is T1, ELK1 (Homo sapiens, UniProt P19419 1-428).
T1 sequence: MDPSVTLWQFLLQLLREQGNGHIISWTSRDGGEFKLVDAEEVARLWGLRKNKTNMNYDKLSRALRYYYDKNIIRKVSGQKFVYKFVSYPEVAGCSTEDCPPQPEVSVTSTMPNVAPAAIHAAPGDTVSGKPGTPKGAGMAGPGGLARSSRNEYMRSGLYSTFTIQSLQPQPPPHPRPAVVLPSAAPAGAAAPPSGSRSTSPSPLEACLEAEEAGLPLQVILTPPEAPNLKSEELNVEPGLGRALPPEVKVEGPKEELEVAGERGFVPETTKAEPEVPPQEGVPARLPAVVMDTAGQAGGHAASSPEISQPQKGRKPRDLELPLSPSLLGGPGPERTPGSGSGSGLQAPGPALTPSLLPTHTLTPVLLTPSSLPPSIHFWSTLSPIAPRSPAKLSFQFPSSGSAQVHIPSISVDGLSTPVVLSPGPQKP
As to the kind of experiment: custom PBM; custom protein-binding microarray; buffer, salt, pH and temperature not stated; high values mean tight binding. The settings on record: dsDNA, one strand shown.
Take “CAGCATAGGACTTCTTCCCTGAAGCAATTGATAACTGTCTTGATTCGCTTGACGCTGCTG”: the binding signal was 8.96 log fluorescence intensity.
For the sequence “GGAAAAAGGCACAGGGTAACACCGGAAGTGGGCTTAGTCTTGATTCGCTTGACGCTGCTG”, the binding signal was 11 log fluorescence intensity.
Consider “CGGAAGTGTCGTGAACGTCGGATATCCGGTTCTTCTGTCTTGATTCGCTTGACGCTGCTG”, for which the binding signal is 11.8 log fluorescence intensity.
For the sequence “CGGGAGTGTCGTAAACGTCGGATATCCGGTTCTTCTGTCTTGATTCGCTTGACGCTGCTG”, the binding signal was 12.1 log fluorescence intensity.
In the case of “GGAAAAAGACCCAGGGTAACACCGGAAGTGGGCTTAGTCTTGATTCGCTTGACGCTGCTG” it was 11 log fluorescence intensity; in that of “CTGGGACATGACCCAACTCTGCCACGTGGGTCGTTTGTCTTGATTCGCTTGACGCTGCTG”, 8.96 log fluorescence intensity; in that of “CGGAAGTGTCGTAAACGTCGGATATCCGGTTCTACTGTCTTGATTCGCTTGACGCTGCTG”, 12.4 log fluorescence intensity.
With “CAGCATAGGACTTCTTCCCTGAAGCAAGTGATAACCGTCTTGATTCGCTTGACGCTGCTG” the figure was 8.97 log fluorescence intensity.
For “TACTGACTTATATATGCGAATGCACATGATTAGACCGTCTTGATTCGCTTGACGCTGCTG”, the binding signal was 9 log fluorescence intensity.
With “GTGTATAGGATCCCATCCAACACACGTATTAAAATGGTCTTGATTCGCTTGACGCTGCTG” the figure was 9.05 log fluorescence intensity; with “TCCGGCTACCAGCGCCACCCACTTCAGGCCTTGTAGGTCTTGATTCGCTTGACGCTGCTG”, 8.91 log fluorescence intensity.
With “TAAGGGGAAGACGGTTGTGGTAGTTCCGGGTATTAAGTCTTGATTCGCTTGACGCTGCTG” the figure was 11.3 log fluorescence intensity; with “TAAAGGGAACACGGTTGTGGTAGTTCCGGGTATTAAGTCTTGATTCGCTTGACGCTGCTG”, 11.2 log fluorescence intensity; with “GGAATAAGGCCCAGGGTAACACCGGAAGTGGGCTTAGTCTTGATTCGCTTGACGCTGCTG”, 10.9 log fluorescence intensity.
With “GGAAAAAGGCCCAGGATAACACCGGAAGTGGGCTTAGTCTTGATTCGCTTGACGCTGCTG” the figure was 11.1 log fluorescence intensity.
As to “TAAAGGGAAGACGGTTGTGGTAGATCCGGGTATTAAGTCTTGATTCGCTTGACGCTGCTG”, the binding signal was 9.61 log fluorescence intensity.
In the case of “CGGAAGTGTCGTAAACGTAGGATATCCGGTTCTTCTGTCTTGATTCGCTTGACGCTGCTG”, the binding signal is 11.8 log fluorescence intensity.
“CGGAAGTGTCGTAAACATCGGATATCCGGTTCTTCTGTCTTGATTCGCTTGACGCTGCTG”: the binding signal is 12.6 log fluorescence intensity.
For the sequence “GTGTATAGGATCCCATTCAACACACGTGTTAAAATGGTCTTGATTCGCTTGACGCTGCTG”, the binding signal is 8.9 log fluorescence intensity.
With “AGGAAGTGTCGTAAACGTCGGATATCCGGTTCTTCTGTCTTGATTCGCTTGACGCTGCTG” the figure was 12.3 log fluorescence intensity; with “CAGCATAGGACTTCTTCCCTGAAGCAATTGATACCCGTCTTGATTCGCTTGACGCTGCTG”, 8.91 log fluorescence intensity.
“GTGTATAGGATCCCATCCAACACACGTGATAAAATGGTCTTGATTCGCTTGACGCTGCTG”: the binding signal was 8.94 log fluorescence intensity.
With “GGAAAAAGGCCCAGGGTACCACCGGAAGTGGGCTTAGTCTTGATTCGCTTGACGCTGCTG”, the binding signal was 11.1 log fluorescence intensity.
Consider “CTGGGACTTGGCCCAACTCTGCCACGTGGGTCGTTTGTCTTGATTCGCTTGACGCTGCTG”, for which the binding signal was 8.95 log fluorescence intensity.
With “CAGCATAGGACTTCTTCCCTGAAGCAGTTGATAACCGTCTTGATTCGCTTGACGCTGCTG” the figure was 8.98 log fluorescence intensity; with “GCTGCTGCGTTGCATACCCCACCGGATGTGACCCCGGTCTTGATTCGCTTGACGCTGCTG”, 10.1 log fluorescence intensity; with “GGAAAAAGGCCCAGGGAAACACCGGAAGTGGGCTTAGTCTTGATTCGCTTGACGCTGCTG”, 11.4 log fluorescence intensity.
In the case of “CGGAAGTGTCGTAAACGTCGGATATCCGCTTCTTCTGTCTTGATTCGCTTGACGCTGCTG” it was 11.5 log fluorescence intensity.
With “CAGCATAGTACTTCTTCCCTGAAGCAATTGATAACCGTCTTGATTCGCTTGACGCTGCTG” the figure was 8.98 log fluorescence intensity; with “TGTCGGGTAAGGAAATGTAGATCACGTGAATGAAAAGTCTTGATTCGCTTGACGCTGCTG”, 8.91 log fluorescence intensity; with “TCCGGCTACAAGCTCCACCCACTTCAGGCCTTGTAGGTCTTGATTCGCTTGACGCTGCTG”, 8.93 log fluorescence intensity.
Turning to “CGGAAGTGTCGTATACGTCGGATATCCGGTTCTTCTGTCTTGATTCGCTTGACGCTGCTG”, the binding signal was 12.5 log fluorescence intensity.
In the case of “CGGAAGTGTCGTAAACGTCGGATATCCGGTCCTTCTGTCTTGATTCGCTTGACGCTGCTG” it was 12.6 log fluorescence intensity; in that of “CTGGGACTTGACCCAACTCTGCTACGTGGGTCGTTTGTCTTGATTCGCTTGACGCTGCTG”, 8.94 log fluorescence intensity; in that of “CGGAAGTGTCCTAAACGTCGGATATCCGGTTCTTCTGTCTTGATTCGCTTGACGCTGCTG”, 12.4 log fluorescence intensity.
Consider “CACAATATTTACAGTAATGTAGCACGCGTAACTCCTGTCTTGATTCGCTTGACGCTGCTG”, for which the binding signal was 8.95 log fluorescence intensity.
Regarding “GCTGCTGCGGTGCCTACCCCACCGGATGTGACCCCGGTCTTGATTCGCTTGACGCTGCTG”, the binding signal is 10.3 log fluorescence intensity.
As to “CTGGGATTTGACCCAACTCTGCCACGTGGGTCGTTTGTCTTGATTCGCTTGACGCTGCTG”, the binding signal is 9.02 log fluorescence intensity.
With “CACTATTTTTACAGTAATGTAGCACGCGTAACTCCTGTCTTGATTCGCTTGACGCTGCTG” the figure was 8.94 log fluorescence intensity; with “TAAAGGGAAGACGGTTGTGGTAGTTCCGGGGATTAAGTCTTGATTCGCTTGACGCTGCTG”, 10.9 log fluorescence intensity; with “CGGAAGTGTCGTAAACGTCGGATATCCGGTTCTTTTGTCTTGATTCGCTTGACGCTGCTG”, 12.5 log fluorescence intensity.
In the case of “CGGAAGTGTCGGAAACGTCGGATATCCGGTTCTTCTGTCTTGATTCGCTTGACGCTGCTG”, the binding signal is 13.5 log fluorescence intensity.
For the sequence “GCTGCTGCGGTGCTTACCCCACCGGATGTGACCCCGGTCTTGATTCGCTTGACGCTGCTG”, the binding signal is 10.2 log fluorescence intensity.
With “TCCGGCTATCAGCTCCACCCACTTCAGGCCTTGTAGGTCTTGATTCGCTTGACGCTGCTG” the figure was 9.1 log fluorescence intensity.
In the case of “CGGAAGTGTCGTAAACGTCGGATATCCGGTTCTTCTGTCTTGATTCGCTTGACGCTGCTG” it was 12.4 log fluorescence intensity.
In the case of “GGAAAAAGGCCCAGGGTAACACCGGAATTGGGCTTAGTCTTGATTCGCTTGACGCTGCTG” it was 9.46 log fluorescence intensity; in that of “CTGAAGTGTCGTAAACGTCGGATATCCGGTTCTTCTGTCTTGATTCGCTTGACGCTGCTG”, 12.3 log fluorescence intensity.
On to “CGGAAGTGTCGTAAACGTCGGATATCCGGTTCCTCTGTCTTGATTCGCTTGACGCTGCTG”, for which the binding signal was 12.5 log fluorescence intensity.
For “GTGTATAGGATCCCATCCCACACACGTGTTAAAATGGTCTTGATTCGCTTGACGCTGCTG”, the binding signal was 9.07 log fluorescence intensity.
With “TGTCAGGTAAGGGAATGTAGATCACGTGAATGAAAAGTCTTGATTCGCTTGACGCTGCTG” the figure was 8.9 log fluorescence intensity; with “CGGAAGTGTCGTAAACGTCGGATATACGGTTCTTCTGTCTTGATTCGCTTGACGCTGCTG”, 9.29 log fluorescence intensity; with “CGGAAGTGTCGTAGACGTCGGATATCCGGTTCTTCTGTCTTGATTCGCTTGACGCTGCTG”, 12.3 log fluorescence intensity.
Turning to “GCTGCTGCGGTGCATAGCCCACCGGATGTGACCCCGGTCTTGATTCGCTTGACGCTGCTG”, the binding signal is 10.4 log fluorescence intensity.
Consider “GGGAAGTGTCGTAAACGTCGGATATCCGGTTCTTCTGTCTTGATTCGCTTGACGCTGCTG”, for which the binding signal is 12.6 log fluorescence intensity.
With “CGGAAGTGTCTTAAACGTCGGATATCCGGTTCTTCTGTCTTGATTCGCTTGACGCTGCTG” the figure was 12.1 log fluorescence intensity; with “TAAAGGGAAGACGGTTGTGGTTGTTCCGGGTATTAAGTCTTGATTCGCTTGACGCTGCTG”, 10.5 log fluorescence intensity.
For the sequence “TAAAGGGAAGACGGGTGTGGTAGTTCCGGGTATTAAGTCTTGATTCGCTTGACGCTGCTG”, the binding signal was 11.2 log fluorescence intensity.
In the case of “TAAAGGGAAGACGGTGGTGGTAGTTCCGGGTATTAAGTCTTGATTCGCTTGACGCTGCTG” it was 11.1 log fluorescence intensity; in that of “TCCGGCTACCAGCTCCACCCACTTCAGTCCTTGTAGGTCTTGATTCGCTTGACGCTGCTG”, 9.06 log fluorescence intensity.
With “GCTGCTGCGGTGCATACCCCACAGGATGTGACCCCGGTCTTGATTCGCTTGACGCTGCTG” the figure was 9.08 log fluorescence intensity.
As for “CGGAAGTGTAGTAAACGTCGGATATCCGGTTCTTCTGTCTTGATTCGCTTGACGCTGCTG”, the binding signal is 12.1 log fluorescence intensity.
Turning to “TGTCGGGTAAGGGAATGTAGATCACGTGAATGAATAGTCTTGATTCGCTTGACGCTGCTG”, the binding signal was 8.98 log fluorescence intensity.
Turning to “CGGAAGTGTCGTAAACGTCGAATATCCGGTTCTTCTGTCTTGATTCGCTTGACGCTGCTG”, the binding signal is 11.7 log fluorescence intensity.
With “TAAAGGGAAGGCGGTTGTGGTAGTTCCGGGTATTAAGTCTTGATTCGCTTGACGCTGCTG” the figure was 11.5 log fluorescence intensity; with “GATTCATTTCTGCCCTTATTCGCACGTGCCATAACAGTCTTGATTCGCTTGACGCTGCTG”, 8.97 log fluorescence intensity.

The record behind these values is article PMC6602471.
